Only some compounds are listed: those with a hit (about 11% of all), similar ones and a draw of the others.
ALDH1A1 inh: ALDH1A1 (human) enzyme inhibition; AID 1030; P00352; Purified ALDH1A1, NADH fluorescence, propionaldehyde substrate; Potency, µM (doses to about 75.3 µM), for inactives: at the highest dose activity, negative = inhibition, most hits filed as inhibitors; actives 7.3% (n = 220,000);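 further: potency means the concentration at half of the fitted maximal effect; plate controls were no enzyme wells and a reference inhibitor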
HPGD block: blocks human HPGD enzyme activity; P15428; purified HPGD, NADH fluorescence kinetic, PGE2 substrate; Potency, µM, without a hit: at the top dose activity change, negative = inhibition, hits mostly inhibitors; actives 4.3% (n = 150,000); further: potency means the concentration at half of the fitted maximal effect
Target sequence (P15428 whole entry, looked up): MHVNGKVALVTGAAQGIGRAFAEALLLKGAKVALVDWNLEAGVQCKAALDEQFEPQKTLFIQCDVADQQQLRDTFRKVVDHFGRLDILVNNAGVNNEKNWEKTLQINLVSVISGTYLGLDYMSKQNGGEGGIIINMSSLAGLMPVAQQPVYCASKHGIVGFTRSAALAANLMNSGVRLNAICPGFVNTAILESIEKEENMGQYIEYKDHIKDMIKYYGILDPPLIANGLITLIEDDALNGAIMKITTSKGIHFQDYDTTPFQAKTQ
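20 nM HPGD preincubated 15 min at room temperature with compound in 50 mM Tris-HCl pH 8, 0.01% Tween 20. Started with 1 mM NAD+ and 30 uM prostaglandin E2; NADH fluorescence (360/450 nm) read 5 times over 30-s intervals, last minus first.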
PNC assembly inh: inhibitors of perinucleolar compartment assembly | actives 3.1% (n = 140,000) | activity change (PNC), negative = inhibition, % at 10 µM | PC3M PTB-GFP, PNC prevalence imaging, 16 h; active compounds read low;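 active means readout at or below -70, meaning at least 70% loss of cells showing the perinucleolar compartment, a nuclear body marking cancer cells; inconclusive means readout between -30 and a set limit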;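 further: plate controls were DMSO wells for no effect and camptothecin positive control wells for full effect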
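PC3M cells stably expressing PTB-GFP, 750–1000 cells/well, treated 16 h at 37 °C with compound (23 nl of library stock), in duplicate. After paraformaldehyde fixation and Hoechst stain, imaged at 20x; PNC prevalence scored by image analysis.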
Active calls of the source: *; ? = inconclusive; . = not tested or not shown; [ ] = dose if it differs, or a comment. Unless noted, the call rests on the fitted dose curve; in most records, active means well fitted inhibition curve with a large enough effect (not every such curve was filed as active); inconclusive means small, poorly fitted or top-dose-only effect, or another doubt; inactive means no such curve, though single readings can be large or run the other way. Unless noted, on the % scale 0 is the no-effect control and ±100 the full control effect.

SMILES	ALDH1A1 inh	HPGD block	PNC assembly inh
COc1ccc(Cl)cc1-c1nc(-c2ccc(NC(=O)c3cccs3)cc2)no1	?	?	-19
CCOC(=O)c1c(NC(=O)Nc2ccc(F)cc2)sc2c1CCN(C)C2	-6%	.	.
COc1cc(O)sc1C=Nc1ccc(Cl)cc1Cl	-8%	.	.
Clc1nc(-c2cccnc2)nc2scc(-c3ccccc3)c12	?	20µM*	2
N[C@@H](CO)C(=O)O	1%	-2%	.
COC(=O)c1c(-c2ccc(C(C)(C)C)cc2)csc1NC(=O)C1C2CCC(O2)C1C(=O)O (stereo unspecified)	5µM*	3.2µM*	-98*
O=C(NCCSCc1ccc(Cl)cc1)c1cccs1	-3%	.	.
COc1cc(C2C=C(C34CC5CC(CC(C5)C3)C4)NC(=S)N2)cc(OC)c1OC (stereo unspecified)	1.1µM*	-2%	-17
COC(OC)[C@@H](C)[C@H](OC)[C@@H](C)[C@H](OC)c1ccccc1	-1%[13.5 µM]	.	.
CC(C)CCNC(=O)COc1ccc(N(C)S(=O)(=O)c2ccc(F)cc2)cc1	11%	.	.
CC1(C)CC(=O)C(C=Nc2cccnc2/N=C/C2=C(O)CC(C)(C)CC2=O)=C(O)C1	2.2µM*	.	.
Fc1ccccc1Nc1nc(-c2ccncc2)nc2ccccc12	10%	-12%	0
CC1(C)CC(=O)C2=C(C1)OC(N)=C(C#N)C2c1cccs1 (stereo unspecified)	22µM*	.	.
O=C(Cc1cn2ccsc2n1)Nc1ccccc1Oc1ccccc1	-14%	-16%	?
COC(=O)C/C=C\[C@@H](C)[C@@H](/C=N\O[C@@H](C)c1cn([C@H]2COC[C@H]2O)nn1)OC	9%[13.5 µM]	.	.
CCn1c(C)nc2cc(C(=O)N/N=C/c3ccc(OC)c(O)c3)ccc21	?	-25%	31
COc1cc(NC(=S)NCc2ccco2)cc(OC)c1OC	?	16µM*	?
Cc1[nH]n(-c2ccccc2)c(=O)c1/C=N/N(c1ccccc1)c1ccccc1	9%	.	.
O=C1CC(N2CCCCC2)C(=O)N1c1ccccc1 (stereo unspecified)	?	-10%	-100*
C[C@H]1C2=C3C(CC[C@H]4C(OCc5ccc(F)cc5C(F)(F)F)OC[C@](C)([C@@H]34)N(C(=O)OC(C)(C)C)C2)C(CO)C1CO (stereo partly specified)	4%	-17%	.
COc1cccc(/C(=N/O)C2CC2c2ccc(Cl)cc2)c1 (stereo unspecified)	15%	.	.
Fc1cc2[nH]c(=S)[nH]c2cc1Cl	32µM*	.	.
CC(C)N(C(=S)Nc1cccc(C(F)(F)F)c1)C(C)c1ccccn1 (stereo unspecified)	2%	.	.
O=C(Nc1cccc(Cl)c1)c1cc(S(=O)(=O)NCCc2ccc(Cl)cc2)ccc1F	6%	-13%	-5
CCN(CC)C(=O)CSC1=C(C#N)C(c2ccco2)C(C(=O)OCCOC)=C(C)N1 (stereo unspecified)	?	?	-18
SMILES	ALDH1A1 inh	HPGD block	PNC assembly inh
Cc1cccc(-c2n[nH]c(=S)n2Cc2ccccc2)c1	?	?	53
COc1cc(C)ccc1OCCCCN1CC(C)OC(C)C1 (stereo unspecified)	-5%	0%	35
COc1ccc(/C=N/NC(=O)c2cc(C(C)(C)C)[nH]n2)cc1COc1ccc(F)cc1F	-5%	.	.
CS(=O)(=O)Nc1c(O)ccc2c1CCC[C@H]2C1=NCCN1	6%	2%	.
O=C(O)CCC/C=C\C[C@H]1C(=O)C[C@@H](O)[C@@H]1/C=C/[C@@H](O)CCc1ccccc1	3%	-7%	.
CCSc1ccccc1C(=O)NCc1ccco1	2%	13µM*	?
COc1ccc(Cl)cc1NC(=S)NNC(=O)C1(C)CC1(Cl)Cl (stereo unspecified)	28µM*	.	.
CC1(C)Cc2c(C#N)c(OCC(=O)c3ccccc3)nc(-c3ccoc3)c2CO1	0.28µM*	?	-22
O=C(O)c1[nH]c2c([N+](=O)[O-])cc([N+](=O)[O-])cc2c1C(=O)O	-3%[13.5 µM]	-13%	.
COc1ccc(NC(=O)c2ccccc2NC(=O)NC2CCCCC2)cc1	?	2%	?
CCc1ccccc1NC(=O)COc1cccc2ccc(C)nc12	2%	-21%	?
Cc1c(C)c2c(c(C)c1O)CC[C@@](C)(CCC[C@@H](C)CCC[C@@H](C)CCCC(C)C)O2	7%	-11%	.
CCOC(=O)CN1C(=O)N[C@H](c2ccc(Br)cc2)C(C(C)=O)=C1C	14µM*	-23%	-6
COc1ccc(S(=O)(=O)N2CCOCC2)cc1NC(=O)CSc1nnc(C2CC2)n1N	-2%	.	.
CCc1ccc(C(=O)NCc2cnn(C)c2)s1	-1%	.	.
CCOC(=O)c1c(N2C(=O)C3C4C=CC(C4)C3C2=O)sc2c1CCC(C)C2 (stereo unspecified)	?	-3%	-9
Cn1c(=O)oc2cc(S(=O)(=O)Nc3ccc4c(c3)OCCO4)ccc21	-1%	?	6
CN1CCN(C(=O)C2=C[C@@H](c3ccc(Br)cc3)C[C@@H](OCc3ccc(CO)cc3)O2)CC1	-3%	.	.
COc1ccccc1N(CC(=O)NCc1ccccc1)C(=O)CCC(=O)Nc1ccccn1	-8%	-14%	-100*
O=C(Cn1cnc2c(nnn2Cc2ccccc2F)c1=O)N1CCN(c2ccccc2)CC1	?	-16%	-83*
O=c1[nH]ncc(N/N=C\c2cccs2)c1Cl	0%	.	.
CCCCNCc1cc(OC)c(OCC(N)=O)cc1Br	3%	-17%	-100*
Cc1cccn2c(=O)c(/C=C(\C#N)S(=O)(=O)c3ccccc3)c(N3CCC(C(N)=O)CC3)nc12	?	28µM*	22
CC1CCCCN1S(=O)(=O)c1ccc(NC(=O)CSc2nnnn2C)cc1 (stereo unspecified)	22µM*	-30%	12
Oc1cc2c(c(Cl)c1O)CCNC[C@H]2c1ccccc1	5%	-18%	.
SMILES	ALDH1A1 inh	HPGD block	PNC assembly inh
O=C(O)c1cc2ccccc2c(S(=O)(=O)O)c1O	10%[13.5 µM]	-14%	.
COc1cccc(-n2c(N)c(C#N)c3ccc([N+](=O)[O-])cc3c2=O)c1	1%	.	-1
O=C(c1ccc(F)cc1)N1CCC(c2ccccc2)C1 (stereo unspecified)	-2%	.	.
COc1ccc(CCNC(=O)c2cc(-c3ccc(C)cc3O)n[nH]2)cc1OC	9%	-8%	-16
CC(=O)O[C@@H]1CC2C(C)(C)C(=O)C=C[C@]2(C)C2CC[C@]3(C)C(=CC[C@H]3C3CO[C@@H](C(C)(C)O)[C@H](O)C3)[C@@]21C (stereo partly specified)	2%	-9%	.
Cc1ccc(N/C(C(Cl)=C(Cl)Cl)=C(/Cl)[N+](=O)[O-])c(C)c1	3.5µM*	-24%	-8
COc1ccc(NC(=O)COC(=O)c2ccc(S(=O)(=O)N(C)c3ccccc3OC)cc2)c(OC)c1	7.1µM*	.	.
COC(=O)c1cc(OC)c(OC)cc1NC(=S)Nc1cc(Cl)ccc1OC	-1%	.	?
Cc1c(C(=O)O)sc2ncnc(N3CCCCC3C)c12 (stereo unspecified)	2%	18µM*	?
CCc1cc(C=NC2CCCCC2)c(O)s1	?	4.5µM*	?
C=CCn1c(-c2cccc(Cl)c2)n[nH]c1=S	11µM*	?	?
COCCNC(=O)CSCc1nc(-c2ccc(SC)cc2)oc1C	?	?	-89*
CCc1cc2ccc(C)cc2nc1SCC(=O)Nc1cc(C)on1	25µM*	.	.
CC(C)CNC(=O)C1CCN(Cc2ccc(OCc3ccccc3)cc2)CC1	3%	1%	35
